Measurements reported in PubChem BioAssay.
Active and inactive are the calls of the source.

Legend:
[1] = test system: PRMT1 (protein arginine N-methyltransferase 1); experiment: small molecules binding arginine methyltransferase PRMT1 – biochemical, small-molecule microarray, 635 nm fluorescence, primary screen (AID 1088); settings: higher = more signal;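 also: binding of Prmt1 protein to compounds spotted on small-molecule microarray slides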
[2] = growth effects on S. cerevisiae YJM789 – YJM789 clinical isolate, OD600, 24 h, basal, primary screen (AID 1089); settings: higher = more signal, called active from +8 up or from −8 down;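 also: growth of clinical yeast isolate S. cerevisiae YJM 789 seeded 1000 cells per well; test concentration not given here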
[3] = S. pombe growth modifiers, basal conditions – strain 972, OD600, 24 h, no modulator, primary screen (AID 1090);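 also: basal condition with compound alone and no growth modifier present; test concentration not given here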; settings: S. pombe 972 growth, higher = more signal, called active from +8 up or from −8 down
[4] = budding yeast growth modifiers under rapamycin – strain BY4716, OD600, 96 h, primary screen (AID 1091); also: test concentration not given here; settings: S. cerevisiae BY4716 + rapamycin, higher = more signal, called active from +8 up or from −8 down
[5] = target: Torsin-1A-interacting protein 2 (Homo sapiens) (UniProt Q8NFQ8); experiment: small molecules binding lysate-expressed LULL1 – cell lysate, human LULL1 lysate, 635/667 nm fluorescence, primary screen (AID 1092); settings: small-molecule microarray, hLULL1 lysate binding, 635 nm fluorescence; higher = more signal;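 also: probe is lysate of COS7 cells overexpressing human LULL1; score merges per-feature 667 nm fluorescence with signal-to-noise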
Sequence of Torsin-1A-interacting protein 2 (Homo sapiens) (Q8NFQ8 whole entry, looked up): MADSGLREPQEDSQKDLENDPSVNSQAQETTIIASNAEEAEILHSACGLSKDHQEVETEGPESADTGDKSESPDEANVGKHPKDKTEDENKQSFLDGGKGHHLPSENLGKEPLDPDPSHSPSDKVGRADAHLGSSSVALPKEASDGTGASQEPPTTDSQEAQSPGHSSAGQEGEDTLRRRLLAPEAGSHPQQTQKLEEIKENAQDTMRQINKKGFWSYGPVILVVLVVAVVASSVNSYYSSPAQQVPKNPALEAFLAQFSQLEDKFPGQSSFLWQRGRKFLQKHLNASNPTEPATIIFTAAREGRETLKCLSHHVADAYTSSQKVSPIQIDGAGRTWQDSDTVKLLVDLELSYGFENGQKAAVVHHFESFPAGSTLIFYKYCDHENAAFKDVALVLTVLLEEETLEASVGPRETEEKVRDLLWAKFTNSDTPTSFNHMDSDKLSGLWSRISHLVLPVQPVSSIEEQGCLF

[6] = optical density change of DRC41 E. coli – strain DRC41, OD650, 24 h, E. coli filamentation project, primary screen (AID 1093);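 also: MC1000 strain lacking acrAB efflux and sulA so SOS filamentation is blocked; test concentration not given here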; settings: E. coli DRC41 growth, higher = more signal, called active from +8 up or from −8 down
[7] = probe aLefty2 binding to arrayed compounds – biochemical, biotinylated probe, 635/667 nm fluorescence, primary screen (AID 1094); settings: small-molecule microarray, higher = more signal;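 also: score merges spot fluorescence near 667 nm with spot signal-to-noise ratio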
[8] = test system: Noggin (protein binding on small-molecule microarray); experiment: small molecules binding Noggin protein – biochemical, 635/667 nm fluorescence, primary screen (AID 1095); settings: 635 nm fluorescence, higher = more signal;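 also: score merges 667 nm feature fluorescence with signal to noise over triplicate slides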
[9] = target: Neurogenic locus notch homolog protein 3 (Homo sapiens) (UniProt Q9UM47); experiment: small molecules binding NOTCH3 protein – biochemical, 635/667 nm fluorescence, primary screen (AID 1096); settings: small-molecule microarray, 635 nm fluorescence, higher = more signal
Sequence of Neurogenic locus notch homolog protein 3 (Homo sapiens) (Q9UM47 whole entry, looked up): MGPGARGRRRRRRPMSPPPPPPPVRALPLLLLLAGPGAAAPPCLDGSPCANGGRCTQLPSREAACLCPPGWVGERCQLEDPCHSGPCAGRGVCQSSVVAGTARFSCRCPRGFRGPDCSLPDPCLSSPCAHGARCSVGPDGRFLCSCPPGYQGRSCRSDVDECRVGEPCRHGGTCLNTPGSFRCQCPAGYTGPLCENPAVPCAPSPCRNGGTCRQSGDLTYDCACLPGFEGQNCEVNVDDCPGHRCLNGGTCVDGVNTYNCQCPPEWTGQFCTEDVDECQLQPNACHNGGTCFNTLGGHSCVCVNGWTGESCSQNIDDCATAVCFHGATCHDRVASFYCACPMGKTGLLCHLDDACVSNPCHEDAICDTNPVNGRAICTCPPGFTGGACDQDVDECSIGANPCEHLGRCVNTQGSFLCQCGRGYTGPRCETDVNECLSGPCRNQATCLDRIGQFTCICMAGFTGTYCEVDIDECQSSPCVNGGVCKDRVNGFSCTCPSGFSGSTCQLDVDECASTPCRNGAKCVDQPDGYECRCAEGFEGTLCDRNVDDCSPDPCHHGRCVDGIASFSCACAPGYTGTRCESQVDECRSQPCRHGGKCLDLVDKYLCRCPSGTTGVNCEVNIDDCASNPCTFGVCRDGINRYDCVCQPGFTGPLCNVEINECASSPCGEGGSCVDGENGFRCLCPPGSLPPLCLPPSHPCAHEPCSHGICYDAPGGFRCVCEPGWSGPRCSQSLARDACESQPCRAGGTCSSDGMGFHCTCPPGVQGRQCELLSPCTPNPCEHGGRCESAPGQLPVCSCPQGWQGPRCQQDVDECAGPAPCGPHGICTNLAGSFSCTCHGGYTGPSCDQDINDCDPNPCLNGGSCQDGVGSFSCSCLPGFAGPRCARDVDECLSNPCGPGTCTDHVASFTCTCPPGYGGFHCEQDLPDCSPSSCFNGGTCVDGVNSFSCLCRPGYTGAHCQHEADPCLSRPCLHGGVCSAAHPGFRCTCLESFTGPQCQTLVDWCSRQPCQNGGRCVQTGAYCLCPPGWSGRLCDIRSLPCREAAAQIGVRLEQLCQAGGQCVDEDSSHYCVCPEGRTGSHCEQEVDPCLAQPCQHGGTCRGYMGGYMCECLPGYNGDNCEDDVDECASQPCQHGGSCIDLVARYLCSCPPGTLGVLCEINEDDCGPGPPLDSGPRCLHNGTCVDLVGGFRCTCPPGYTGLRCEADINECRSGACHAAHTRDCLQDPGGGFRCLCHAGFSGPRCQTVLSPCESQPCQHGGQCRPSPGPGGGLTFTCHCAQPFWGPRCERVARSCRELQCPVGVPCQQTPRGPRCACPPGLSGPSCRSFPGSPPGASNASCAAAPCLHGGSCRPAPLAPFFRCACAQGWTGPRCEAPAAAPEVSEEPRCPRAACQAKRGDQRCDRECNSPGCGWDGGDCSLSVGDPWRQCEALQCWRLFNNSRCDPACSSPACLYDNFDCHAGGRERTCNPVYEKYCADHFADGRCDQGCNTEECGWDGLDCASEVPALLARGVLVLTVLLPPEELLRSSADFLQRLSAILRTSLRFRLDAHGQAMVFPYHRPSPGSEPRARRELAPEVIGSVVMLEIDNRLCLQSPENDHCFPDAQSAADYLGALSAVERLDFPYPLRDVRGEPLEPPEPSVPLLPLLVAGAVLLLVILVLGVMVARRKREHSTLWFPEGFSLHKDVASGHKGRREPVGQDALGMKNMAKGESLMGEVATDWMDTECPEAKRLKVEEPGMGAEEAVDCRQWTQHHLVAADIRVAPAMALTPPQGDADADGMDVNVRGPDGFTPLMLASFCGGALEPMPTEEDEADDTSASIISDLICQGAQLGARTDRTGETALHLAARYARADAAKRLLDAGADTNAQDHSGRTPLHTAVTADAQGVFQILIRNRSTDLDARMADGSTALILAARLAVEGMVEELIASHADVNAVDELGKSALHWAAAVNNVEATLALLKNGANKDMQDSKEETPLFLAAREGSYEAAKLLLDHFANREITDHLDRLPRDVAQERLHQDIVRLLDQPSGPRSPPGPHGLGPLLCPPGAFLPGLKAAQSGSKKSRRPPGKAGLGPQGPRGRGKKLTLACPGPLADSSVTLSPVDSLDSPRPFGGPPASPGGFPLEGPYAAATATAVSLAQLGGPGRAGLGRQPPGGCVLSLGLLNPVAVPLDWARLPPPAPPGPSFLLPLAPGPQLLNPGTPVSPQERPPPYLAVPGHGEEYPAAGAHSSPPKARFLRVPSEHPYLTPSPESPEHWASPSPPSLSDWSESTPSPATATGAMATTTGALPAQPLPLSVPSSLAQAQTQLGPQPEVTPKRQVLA

[10] = probe aEGFR binding to arrayed compounds – biochemical, biotinylated probe, 635/667 nm fluorescence, primary screen (AID 1097); settings: small-molecule microarray, higher = more signal;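 also: probe is a biotinylated anti-EGFR antibody binding compounds printed on slides; score combines fluorescence near 667 nm and signal to noise of each spot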
[11] = test system: Plasmodium falciparum Sir2 (PF13_0152, Sir2A); experiment: Plasmodium falciparum Sir2A binding compounds – biochemical, small-molecule microarray, 635 nm fluorescence, primary screen (AID 1098); settings: fluorescence 635 nm, higher = more signal;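 also: score merges spot fluorescence intensity with its signal-to-noise ratio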
[12] = probe aDKK1 binding to arrayed compounds – biochemical, biotinylated probe, 635/667 nm fluorescence, primary screen (AID 1099); settings: small-molecule microarray, higher = more signal;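 also: score merges 667nm spot fluorescence with signal to noise across triplicate slides; reference of the scale not given here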
[13] = probe aCHRDL2 binding to arrayed compounds – biochemical, biotinylated probe, 635/667 nm fluorescence, primary screen (AID 1100); settings: small-molecule microarray, higher = more signal
[14] = change in splice reporter luminescence, either direction, cell-based, HEK293, spliceosome inhibition project, primary screen (AID 1101); settings: HEK293 splicing luciferase reporter, 24 h, higher = more signal, called active from +8 up or from −8 down;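 also: HEK293 cells carrying a splicing-competent luciferase reporter gene; test concentration not given here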
[15] = target: Fibroblast growth factor 10 (Homo sapiens) (UniProt O15520); experiment: compounds binding fibroblast growth factor 10 – biochemical, small-molecule microarray, 635 nm fluorescence, primary screen (AID 1102); settings: FGF10 binding, fluorescence 635 nm, higher = more signal
Sequence of Fibroblast growth factor 10 (Homo sapiens) (O15520 whole entry, looked up): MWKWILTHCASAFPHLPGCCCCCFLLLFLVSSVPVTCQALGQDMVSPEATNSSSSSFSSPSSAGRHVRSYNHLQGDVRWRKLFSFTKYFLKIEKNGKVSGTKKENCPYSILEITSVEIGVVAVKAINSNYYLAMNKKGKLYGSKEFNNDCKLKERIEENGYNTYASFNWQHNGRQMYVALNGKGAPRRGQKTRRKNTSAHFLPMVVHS

[16] = test system: glycogen synthase kinase-3 (GSK3A per assay name; protocol says GSK3B); experiment: compounds binding glycogen synthase kinase-3 – biochemical, small-molecule microarray, 635 nm fluorescence, GSK3A, primary screen (AID 1103); settings: fluorescence 635 nm, higher = more signal; also: the record names both GSK3A and GSK3B
[17] = target: Epidermal growth factor receptor (Homo sapiens) (UniProt P00533); experiment: compounds binding epidermal growth factor receptor – biochemical, small-molecule microarray, 635 nm fluorescence, primary screen (AID 1104); settings: EGFR binding, higher = more signal;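 also: score merges 667 nm emission intensity with spot signal to noise over triplicate slides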
Sequence of Epidermal growth factor receptor (Homo sapiens) (P00533 whole entry, looked up): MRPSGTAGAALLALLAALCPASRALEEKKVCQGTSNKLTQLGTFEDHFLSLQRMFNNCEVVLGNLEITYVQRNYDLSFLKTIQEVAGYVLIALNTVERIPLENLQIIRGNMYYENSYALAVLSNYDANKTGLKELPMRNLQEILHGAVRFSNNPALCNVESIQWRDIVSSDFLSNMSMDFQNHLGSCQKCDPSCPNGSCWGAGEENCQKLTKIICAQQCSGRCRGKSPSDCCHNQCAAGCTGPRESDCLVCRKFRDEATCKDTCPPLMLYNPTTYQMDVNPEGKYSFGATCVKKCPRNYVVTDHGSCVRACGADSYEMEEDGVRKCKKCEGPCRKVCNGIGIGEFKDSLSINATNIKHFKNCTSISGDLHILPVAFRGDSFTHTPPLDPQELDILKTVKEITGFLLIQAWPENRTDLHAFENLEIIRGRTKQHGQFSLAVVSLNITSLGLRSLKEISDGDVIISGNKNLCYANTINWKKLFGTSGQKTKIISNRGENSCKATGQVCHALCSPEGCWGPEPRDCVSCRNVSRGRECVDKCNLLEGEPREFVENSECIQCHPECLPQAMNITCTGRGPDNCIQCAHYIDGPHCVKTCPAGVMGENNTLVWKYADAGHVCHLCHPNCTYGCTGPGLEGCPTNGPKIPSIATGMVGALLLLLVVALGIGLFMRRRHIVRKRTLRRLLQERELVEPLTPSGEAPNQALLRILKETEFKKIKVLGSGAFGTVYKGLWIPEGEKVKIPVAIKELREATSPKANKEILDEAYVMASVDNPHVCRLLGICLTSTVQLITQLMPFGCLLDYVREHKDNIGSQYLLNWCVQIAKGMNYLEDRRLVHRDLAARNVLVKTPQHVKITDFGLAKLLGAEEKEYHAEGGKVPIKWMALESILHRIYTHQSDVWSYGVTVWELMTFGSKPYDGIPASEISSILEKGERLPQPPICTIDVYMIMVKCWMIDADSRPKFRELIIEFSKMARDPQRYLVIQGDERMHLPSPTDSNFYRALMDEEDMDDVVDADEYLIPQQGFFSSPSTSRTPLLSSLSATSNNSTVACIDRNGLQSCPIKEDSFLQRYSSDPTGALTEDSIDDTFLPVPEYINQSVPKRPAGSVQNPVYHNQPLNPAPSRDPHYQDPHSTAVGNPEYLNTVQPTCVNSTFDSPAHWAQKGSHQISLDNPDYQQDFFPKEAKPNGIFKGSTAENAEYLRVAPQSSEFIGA

[18] = target: Follistatin-related protein 3 (Homo sapiens) (UniProt O95633); experiment: compounds binding follistatin-related protein 3 – biochemical, small-molecule microarray, 635 nm fluorescence, primary screen (AID 1105); settings: FSTL3 binding, higher = more signal;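 also: score merges emission near 667 nm and signal to noise per printed spot across three slides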
Sequence of Follistatin-related protein 3 (Homo sapiens) (O95633 whole entry, looked up): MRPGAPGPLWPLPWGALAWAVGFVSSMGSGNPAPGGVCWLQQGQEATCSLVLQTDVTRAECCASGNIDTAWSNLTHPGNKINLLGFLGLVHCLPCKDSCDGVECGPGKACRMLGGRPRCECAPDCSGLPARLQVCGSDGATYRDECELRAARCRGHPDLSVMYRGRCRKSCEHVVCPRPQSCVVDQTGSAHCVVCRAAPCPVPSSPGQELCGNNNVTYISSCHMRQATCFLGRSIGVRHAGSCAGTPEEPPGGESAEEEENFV

[19] = target: Dickkopf-related protein 1 (Homo sapiens) (UniProt O94907); experiment: small molecules binding DKK1 protein – biochemical, small-molecule microarray, 635 nm fluorescence scan, primary screen (AID 1106); settings: higher = more signal;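 also: score merges emission near 667 nm with signal to noise over three replicate slides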
Sequence of Dickkopf-related protein 1 (Homo sapiens) (O94907 whole entry, looked up): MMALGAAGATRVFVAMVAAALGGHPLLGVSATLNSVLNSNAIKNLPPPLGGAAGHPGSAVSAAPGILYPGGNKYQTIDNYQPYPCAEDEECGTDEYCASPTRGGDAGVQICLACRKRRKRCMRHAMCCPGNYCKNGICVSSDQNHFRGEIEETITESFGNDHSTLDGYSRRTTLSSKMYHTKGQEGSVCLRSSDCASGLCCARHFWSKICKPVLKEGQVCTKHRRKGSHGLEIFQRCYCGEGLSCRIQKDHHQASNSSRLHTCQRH

[20] = test system: Inhibin beta A chain (activin A); experiment: small molecules binding activin A – biochemical, small-molecule microarray, 635 nm fluorescence scan, primary screen (AID 1107); settings: INHBA, higher = more signal;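 also: mouse activin A protein probed at 4.33 µg/mL on printed slides; score merges bound-protein fluorescence near 667 nm with spot signal-to-noise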

| SMILES | composite z-score [1] | z-score [2] | z-score [3] | z-score [4] | composite z-score [5] | z-score [6] | composite z-score [7] | composite z-score [8] | composite z-score [9] | composite z-score [10] | composite z-score [11] | composite z-score [12] | composite z-score [13] | z-score [14] | composite z-score [15] | composite z-score [16] | composite z-score [17] | composite z-score [18] | composite z-score [19] | composite z-score [20] |
| --- | --- | --- | --- | --- | --- | --- | --- | --- | --- | --- | --- | --- | --- | --- | --- | --- | --- | --- | --- | --- |
| COC(=O)[C@@]1(Cc2ccccc2)[C@H]2c3cc(C(=O)N4CCCC4)n(Cc4ccccn4)c3C[C@H]2CN1C(=O)c1ccccc1 | 1.57 | 0.263 (inactive) | 0.296 (inactive) | 0.513 (inactive) | 4 | -0.301 (inactive) | 0.614 | 0.856 | 1.14 | 0.211 | 1.54 | 1.52 | 1.31 | -2.15 (inactive) | 1.37 | 1.3 | 0.204 | 1.41 | 0.166 | 0.456 |
| COc1ccc(COC(=O)NN=C2C[C@@H](O)[C@@H](O)[C@@H]3[C@@H]4C(=O)N(Cc5ccc6c(c5)OCO6)C(=O)[C@@H]4CC[C@@H]23)cc1 | -0.291 | -1.65 (inactive) | -0.654 (inactive) | -0.731 (inactive) | 0.529 | -0.486 (inactive) | 0.63 | -0.666 | -0.303 | -0.187 | -0.454 | 0.911 | 1.39 | -1.36 (inactive) | -0.0715 | -0.52 | -0.451 | -0.226 | -0.539 | 0.556 |
| O=C(NN=C1C[C@@H](O)[C@@H](O)[C@@H]2[C@@H]3C(=O)N(c4ccc(F)cc4F)C(=O)[C@@H]3CC[C@@H]12)OCc1ccccc1 | -0.127 | 0.615 (inactive) | 0.664 (inactive) | -0.442 (inactive) | 1.03 | 0.203 (inactive) | -0.11 | -0.0944 | 0.57 | -0.0616 | 0.328 | -0.269 | -0.232 | 0.464 (inactive) | -0.0739 | -0.0799 | 0.452 | 0.297 | 0.092 | -0.103 |
| CO[C@@H]1COC(=O)CC=C[C@@H](C)[C@@H]2C=C[C@@H](O)[C@@H](COC(=O)CC=C[C@H]1C)O2 | 1.44 | -1.85 (inactive) | -0.862 (inactive) | -0.562 (inactive) | -0.284 | -0.552 (inactive) | -0.19 | 1.29 | 0.0667 | -0.0112 | 0.661 | -0.325 | -1.08 | -0.953 (inactive) | 0.954 | 0.524 | 0.935 | 1.48 | 0.804 | 1.12 |
| COCCOC(=O)N1C(=O)[C@@]2(c3cc(C#CC4(O)CCCCCC4)ccc31)[C@H](C(=O)N1CCN(c3ncccn3)CC1)[C@H]1C(=O)O[C@H](c3ccccc3)[C@H](c3ccccc3)N1[C@@H]2c1ccc(OCCO)cc1 | 1.53 | 2.12 (inactive) | 1.35 (inactive) | 5.93 (inactive) | 2.61 | 2.25 (inactive) | -0.0075 | 1.64 | 1.08 | 0.0779 | 1.4 | 0.0932 | -0.0616 | -0.702 (inactive) | 1.18 | 1.3 | 0.729 | 1.19 | 0.738 | 0.274 |
| C[C@@H](c1ccccc1)N1C(=O)[C@H]2[C@H]3[C@H](O)[C@H](O)CC(=NOC[C@@H](O)COCc4ccco4)[C@@H]3CC[C@H]2C1=O | -0.291 | 0.539 (inactive) | 0.37 (inactive) | 1.3 (inactive) | 0.304 | 0.181 (inactive) | -0.217 | -1.01 | -1.1 | -0.221 | 0.693 | -0.349 | -0.402 | -0.115 (inactive) | -0.953 | -0.468 | -0.0809 | -1.31 | -1.03 | -0.365 |
| O=C1[C@H]2[C@H]3[C@H](O)[C@H](O)CC(=NO[C@@H]4O[C@H](CO)[C@@H](O)[C@H](O)[C@H]4O)[C@@H]3CC[C@H]2C(=O)N1c1ccc(F)cc1F | -0.841 | -1.24 (inactive) | -0.114 (inactive) | -1.29 (inactive) | 0.245 | 0.645 (inactive) | -0.119 | 0.575 | 0.79 | -0.113 | 0.406 | -0.157 | -0.445 | -0.244 (inactive) | 0.794 | 0.703 | 0.541 | 0.608 | 0.451 | -0.114 |
| CCN1C(=O)[C@H]2[C@H]3[C@H](O)C=CC(=O)[C@@H]3CC[C@H]2C1=O | -0.777 | 0.0131 (inactive) | -0.373 (inactive) | -0.624 (inactive) | 0.0819 | 0.255 (inactive) | -0.0961 | 0.701 | 0.705 | -0.094 | 0.163 | -0.094 | -0.484 | 0.403 (inactive) | 0.402 | 0.743 | 0.378 | 0.548 | 0.444 | -0.114 |
| COC(=O)C1=C(C)N(Cc2ccccc2)[C@]23O[C@](C(=O)OC)(C(=O)N2[C@@H]1c1ccccc1)[C@H]1CCOC(=O)[C@H]13 | 0.33 | 0.828 (inactive) | 0.494 (inactive) | 1.71 (inactive) | 0.257 | 0.308 (inactive) | -0.0638 | 0.648 | 1.07 | -0.0152 | 0.539 | 0.057 | -0.733 | -0.236 (inactive) | 1.1 | 0.466 | 0.482 | 0.63 | 0.971 | 0.521 |
